Out of some 13,000 compounds screened, about 3,200 (25%) showed an effect of 50% or more. Some of the results follow.
Tested on: P. falciparum stage V gametocytes
Design: BacTiter-Glo ATP luminescence viability of purified stage V gametocytes in 384-well plates, per cent inhibition versus DMSO
Settings: 48 h, 5 µM; inhibitor

| SMILES | % Inhibition |
| --- | --- |
| O=C(C=Cc1ccc(Cl)c(Cl)c1)NC1CCN(CCc2ccccc2)CC1 [TCMDC-134274] | 3.334% |
| O=C(NC(Cc1ccccc1)C(=O)O)c1cc(=O)c2ccccc2o1 (stereo not drawn) [TCMDC-131318] | 3.006% |
| CN1CCC(C(=O)Nc2cccc(-c3ccc(-c4nc5ccccc5[nH]4)cc3)c2)CC1 [TCMDC-132186] | -0.3438% |
| COc1ccc(CNC(=O)NC2CCN(c3ccnc(Nc4ccc(F)cc4)n3)C2)cc1 (stereo not drawn) [TCMDC-133592] | -44.87% |
| Cc1ccc(NC(=O)Nc2ccccc2)cc1-c1ccc(C(=O)Nc2ccncc2)cc1 [TCMDC-133701] | -4.063% |
| Cc1ccc(NC(=O)Nc2ccc(Cl)cc2)cc1-c1cccc(C(=O)Nc2ccc(F)cc2)c1 [TCMDC-133591] | -12.79% |
| Cc1cc(C(=O)N(Cc2ccc(-c3ccc(CNCCc4ccc(S(C)(=O)=O)cc4)cn3)cc2)C(C)CN(C)C)ccc1[N+](=O)[O-] (stereo not drawn) [TCMDC-141521] | 51.26% |
| CCCNC[C@@H](O)[C@H](Cc1ccccc1)NC(=O)c1cc(NCC)cc(N2CCCC2=O)c1 [TCMDC-138890] | 18.6% |
| O=C(NCC1CCN(Cc2cccc(C(F)(F)F)c2)C1)c1cc(-c2cccc(F)c2)cs1 (stereo not drawn) [TCMDC-134484] | 54.37% |
| O=C(CCc1cnc[nH]1)Nc1ccc(-c2ccc(-c3nc4ccccc4[nH]3)cc2)cc1 [TCMDC-132156] | -24.85% |
| CCN(CC)CCN(CCCc1ccc(-c2ccc(C(F)(F)F)cc2)cc1)C(=O)Cn1c(CCc2cccc(F)c2F)nc(=O)c2ccccc21 [TCMDC-141253] | 67.3% |
| CCCc1cc(NCC)nc(Nc2ccc(F)cc2)n1 [TCMDC-134011] | 18.21% |
| CCc1nc(N)nc(N)c1-c1ccc(F)cc1 [TCMDC-137722] | 5.569% |
| CC(=O)Nc1ccc(C(=O)Nc2cccc(-c3cccc(-c4nc5c(C)cccc5[nH]4)c3)c2)cn1 [TCMDC-136830] | -4.811% |
| O=C(NC1CCC(CN2CCC(c3c[nH]c4ccccc34)CC2)CC1)c1cn(Cc2ccccc2)c2ccccc12 (stereo not drawn) [TCMDC-139888] | 107.9% |
| CN(C)CCCOc1c(C(C)(C)C)cc(-c2cc(C(C)(C)C)c(OCCCN(C)C)c(C(C)(C)C)c2)cc1C(C)(C)C [TCMDC-131822] | 59.94% |
| C=CCN(c1ccc(OC)cc1)S(=O)(=O)c1ccc(Cl)c(C(=O)Nc2cccc(C#N)c2)c1 [TCMDC-123716] | -20.14% |
| CC(C)CCN1CCC(Oc2ccc(NC(=O)c3ccsc3)cc2Cl)CC1 [TCMDC-133973] | 36.47% |
| CC(=O)Nc1ccc(CN2CCC(N(C)c3ccc(NC(=O)c4cccc(C)c4)cc3)CC2)cc1 [TCMDC-134985] | -13.81% |
| CC(=O)Nc1ccc(CN(Cc2ccc(F)cc2)Cc2cccc(Oc3ccccc3)c2)cc1 [TCMDC-140033] | -16.62% |
| CC(C)(C)C1CC(=O)CC2C(=O)N(c3ccc(Br)cc3)C(=O)C21 (stereo not drawn) [TCMDC-139130] | -4.164% |

| SMILES | % Inhibition |
| --- | --- |
| Cc1cccc(-c2nn(-c3ccccc3)cc2C(=O)Nc2nnc(C)o2)c1 [TCMDC-125039] | -1.826% |
| CC(C)C(=O)ONC1=NC(C)(C)N(OCCCOc2cc(Cl)c(Cl)cc2Cl)C(NOC(=O)C(C)C)=N1 [TCMDC-131788] | -4.555% |
| CCc1ccc(CN2CCCCC(NC(=O)c3cc(-c4ccccc4F)cs3)C2)cc1 (stereo not drawn) [TCMDC-134461] | -44.42% |
| CCN1CCC(N(Cc2ccc(-c3ccc(C(F)(F)F)cc3)cc2)C(=O)Cn2c(CCc3cccc(F)c3F)cc(=O)c3c2CCC3)CC1 [TCMDC-141265] | 65.76% |
| Cc1nnc(-c2cccc(Nc3ccnc4cc(-c5nccs5)ccc34)c2)o1 [TCMDC-138335] | 93.46% |
| CSc1nc2cc3c(cc2n1C(=O)c1ccc(C)cc1)OCCO3 [TCMDC-125385] | -23.6% |
| COC(=O)c1ccc2c(-c3nc4ccc(OC)cc4[nH]3)c[nH]c2c1 [TCMDC-135457] | 32.14% |
| COc1cc(Nc2nccc(-c3c(-c4cccc(NC(=O)c5c(F)cccc5F)c4)nn4ccccc34)n2)cc(OC)c1OC [TCMDC-135668] | -53.25% |
| OC(CNCCc1ccccc1)Cn1c2ccc(Cl)cc2c2cc(Cl)ccc21 (stereo not drawn) [TCMDC-124135] | 17.2% |
| Cc1cccc2nc(-c3cccc(-c4cccc(CNCc5cccc(N)c5)c4)c3)[nH]c12.O=C(O)C(F)(F)F [TCMDC-132928] | 56.62% |
| CN1CCC(N2CCN(Cc3cccc(-c4cccc(-c5nc6ccccc6[nH]5)c4)c3)CC2)CC1 [TCMDC-133878] | 70.79% |
| CN1CCC(C(=O)Nc2ccc(-c3ccc(-c4nc5cc(C(F)(F)F)ccc5[nH]4)s3)cc2)CC1 [TCMDC-132183] | -1.127% |
| OCCN1CCN(Cc2cccc(-c3ccc(-c4nc5ccc(C(F)(F)F)cc5[nH]4)cc3)c2)CC1 [TCMDC-133031] | 3.481% |
| COc1ccc2ncn(-c3ccc(C(N)=O)c(OCc4ccccc4C(F)(F)F)c3)c2c1 [TCMDC-134428] | 48.51% |
| O=c1cc(NCc2ccccc2NCc2ccc(Cl)c(Cl)c2)[nH]c2ccccc12 [TCMDC-139499] | -0.9265% |
| Cc1cc(NC(=O)Nc2ccc3nccc(N4CCN(C)CC4)c3c2)ccc1Br [TCMDC-139361] | 36.21% |
| O=C(NCCCCN1CCC(c2ccc3c(c2OCCO)CCCC3)CC1)c1sc(-c2ccc(C(F)(F)F)cc2)nc1CO [TCMDC-138776] | 39.12% |
| CCOC(=O)C(=O)N1c2ccc(OCC)cc2-c2c(ssc2=S)C1(C)C [TCMDC-124090] | -28.77% |
| COc1cc2ccccc2c(CON2C(N)=NC(N)=NC2(C)C)c1OC [TCMDC-131792] | 17.71% |
| COc1cc(F)c2ncc(Cl)c(CCN3CCC(NCc4ccc5c(c4)OCCO5)CC3)c2c1 [TCMDC-135624] | 2.949% |
| CC(C)C[C@H](Nc1ccc(C#N)c2ccccc12)C(=O)N[C@@H]1CCCc2ccccc21 [TCMDC-136088] | 59.15% |
